Source: ChEMBL document CHEMBL2218924, “A broad activity screen in support of a chemogenomic map for kinase signalling research and drug discovery” (Biochem J, 2013)

What was measured:
[1] = molecular target: T1, Dual specificity mitogen-activated protein kinase kinase 6 (Homo sapiens) (UniProt P52564); conditions: at 1 µM
T1 sequence (whole entry): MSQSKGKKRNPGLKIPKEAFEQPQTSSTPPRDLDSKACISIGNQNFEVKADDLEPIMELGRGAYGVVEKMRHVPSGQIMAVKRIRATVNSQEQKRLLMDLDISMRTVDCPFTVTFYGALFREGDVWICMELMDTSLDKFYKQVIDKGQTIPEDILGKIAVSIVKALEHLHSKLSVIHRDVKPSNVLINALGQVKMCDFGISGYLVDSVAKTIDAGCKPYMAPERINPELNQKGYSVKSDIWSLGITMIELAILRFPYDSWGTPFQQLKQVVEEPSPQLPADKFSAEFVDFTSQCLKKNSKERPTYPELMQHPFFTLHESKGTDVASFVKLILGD

[2] = molecular target: T1, Dual specificity mitogen-activated protein kinase kinase 6 (Homo sapiens); conditions: at 10 µM
[3] = molecular target: T2, Dual specificity mitogen-activated protein kinase kinase 7 (Homo sapiens) (UniProt O14733); conditions: at 1 µM
T2 sequence (whole entry): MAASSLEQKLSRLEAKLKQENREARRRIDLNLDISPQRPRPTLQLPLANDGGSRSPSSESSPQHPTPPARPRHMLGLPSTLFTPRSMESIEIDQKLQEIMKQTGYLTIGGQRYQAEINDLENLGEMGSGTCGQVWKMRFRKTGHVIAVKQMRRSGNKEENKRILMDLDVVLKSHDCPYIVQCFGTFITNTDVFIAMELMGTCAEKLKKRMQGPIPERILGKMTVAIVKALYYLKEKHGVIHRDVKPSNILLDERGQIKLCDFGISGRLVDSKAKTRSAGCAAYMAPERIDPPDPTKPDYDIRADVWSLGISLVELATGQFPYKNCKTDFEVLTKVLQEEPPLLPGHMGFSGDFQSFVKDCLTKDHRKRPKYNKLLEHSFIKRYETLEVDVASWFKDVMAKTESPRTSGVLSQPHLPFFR

[4] = molecular target: Mitogen-activated protein kinase kinase kinase 9 (Homo sapiens) (UniProt P80192); conditions: at 1 µM
[5] = molecular target: Mitogen-activated protein kinase kinase kinase 9 (Homo sapiens) (UniProt P80192); conditions: at 10 µM
[6] = molecular target: Serine/threonine-protein kinase MRCK alpha (Homo sapiens) (UniProt Q5VT25); conditions: at 1 µM
[7] = molecular target: Serine/threonine-protein kinase MRCK alpha (Homo sapiens) (UniProt Q5VT25); conditions: at 10 µM
[8] = molecular target: Serine/threonine-protein kinase MRCK beta (Homo sapiens) (UniProt Q9Y5S2); conditions: at 1 µM
[9] = molecular target: Serine/threonine-protein kinase MRCK beta (Homo sapiens) (UniProt Q9Y5S2); conditions: at 10 µM
[10] = molecular target: Ribosomal protein S6 kinase alpha-5 (Homo sapiens) (UniProt O75582); conditions: at 1 µM
[11] = molecular target: Ribosomal protein S6 kinase alpha-5 (Homo sapiens) (UniProt O75582); conditions: at 10 µM
[12] = molecular target: SRSF protein kinase 3 (Homo sapiens) (UniProt Q9UPE1); conditions: at 1 µM
[13] = molecular target: SRSF protein kinase 3 (Homo sapiens) (UniProt Q9UPE1); conditions: at 10 µM
[14] = molecular target: T3, Serine/threonine-protein kinase 4 (Homo sapiens) (UniProt Q13043); conditions: at 1 µM
T3 sequence (whole entry): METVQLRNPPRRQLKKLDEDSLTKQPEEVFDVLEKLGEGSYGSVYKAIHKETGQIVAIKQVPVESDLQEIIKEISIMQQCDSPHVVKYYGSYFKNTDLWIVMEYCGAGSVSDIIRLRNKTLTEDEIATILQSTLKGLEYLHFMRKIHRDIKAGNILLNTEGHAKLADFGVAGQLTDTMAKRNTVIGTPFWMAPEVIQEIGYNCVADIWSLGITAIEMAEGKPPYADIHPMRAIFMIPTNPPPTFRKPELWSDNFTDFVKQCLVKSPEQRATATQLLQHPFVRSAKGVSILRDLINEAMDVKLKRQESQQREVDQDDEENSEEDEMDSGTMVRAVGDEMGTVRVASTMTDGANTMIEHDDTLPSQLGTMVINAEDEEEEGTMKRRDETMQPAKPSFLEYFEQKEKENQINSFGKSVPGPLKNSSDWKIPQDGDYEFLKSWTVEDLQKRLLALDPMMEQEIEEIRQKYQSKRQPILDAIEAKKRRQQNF

[15] = molecular target: T3, Serine/threonine-protein kinase 4 (Homo sapiens); conditions: at 10 µM
[16] = molecular target: T2, Dual specificity mitogen-activated protein kinase kinase 7 (Homo sapiens); conditions: at 10 µM
[17] = molecular target: Myosin light chain kinase, smooth muscle (Homo sapiens) (UniProt Q15746); conditions: at 1 µM
[18] = molecular target: Myosin light chain kinase, smooth muscle (Homo sapiens) (UniProt Q15746); conditions: at 10 µM
[19] = molecular target: Ribosomal protein S6 kinase alpha-4 (Homo sapiens) (UniProt O75676); conditions: at 1 µM
[20] = molecular target: Ribosomal protein S6 kinase alpha-4 (Homo sapiens) (UniProt O75676); conditions: at 10 µM

Ribosomal protein S6 kinase alpha-4 (Homo sapiens), sequence (O75676 whole entry, looked up): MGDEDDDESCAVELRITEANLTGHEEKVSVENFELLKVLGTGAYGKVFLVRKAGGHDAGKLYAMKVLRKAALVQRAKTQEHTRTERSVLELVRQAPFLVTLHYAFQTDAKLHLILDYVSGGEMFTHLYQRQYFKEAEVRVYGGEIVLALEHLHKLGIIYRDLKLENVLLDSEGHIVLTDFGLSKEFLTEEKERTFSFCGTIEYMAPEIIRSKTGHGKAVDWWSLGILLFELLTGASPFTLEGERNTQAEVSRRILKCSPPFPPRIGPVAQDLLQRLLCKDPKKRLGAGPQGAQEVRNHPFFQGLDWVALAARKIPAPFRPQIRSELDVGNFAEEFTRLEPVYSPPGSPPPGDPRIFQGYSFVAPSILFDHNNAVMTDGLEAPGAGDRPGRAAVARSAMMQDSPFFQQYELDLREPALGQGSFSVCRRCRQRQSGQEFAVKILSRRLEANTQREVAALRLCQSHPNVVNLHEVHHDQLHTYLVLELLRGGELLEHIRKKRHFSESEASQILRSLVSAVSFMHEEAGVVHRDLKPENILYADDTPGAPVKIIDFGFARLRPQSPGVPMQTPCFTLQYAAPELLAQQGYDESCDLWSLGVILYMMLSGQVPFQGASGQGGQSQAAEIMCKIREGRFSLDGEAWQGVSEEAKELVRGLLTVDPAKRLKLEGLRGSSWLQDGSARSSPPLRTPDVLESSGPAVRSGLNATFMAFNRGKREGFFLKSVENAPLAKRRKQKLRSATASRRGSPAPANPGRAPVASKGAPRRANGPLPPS
Serine/threonine-protein kinase MRCK beta (Homo sapiens), sequence (Q9Y5S2 whole entry): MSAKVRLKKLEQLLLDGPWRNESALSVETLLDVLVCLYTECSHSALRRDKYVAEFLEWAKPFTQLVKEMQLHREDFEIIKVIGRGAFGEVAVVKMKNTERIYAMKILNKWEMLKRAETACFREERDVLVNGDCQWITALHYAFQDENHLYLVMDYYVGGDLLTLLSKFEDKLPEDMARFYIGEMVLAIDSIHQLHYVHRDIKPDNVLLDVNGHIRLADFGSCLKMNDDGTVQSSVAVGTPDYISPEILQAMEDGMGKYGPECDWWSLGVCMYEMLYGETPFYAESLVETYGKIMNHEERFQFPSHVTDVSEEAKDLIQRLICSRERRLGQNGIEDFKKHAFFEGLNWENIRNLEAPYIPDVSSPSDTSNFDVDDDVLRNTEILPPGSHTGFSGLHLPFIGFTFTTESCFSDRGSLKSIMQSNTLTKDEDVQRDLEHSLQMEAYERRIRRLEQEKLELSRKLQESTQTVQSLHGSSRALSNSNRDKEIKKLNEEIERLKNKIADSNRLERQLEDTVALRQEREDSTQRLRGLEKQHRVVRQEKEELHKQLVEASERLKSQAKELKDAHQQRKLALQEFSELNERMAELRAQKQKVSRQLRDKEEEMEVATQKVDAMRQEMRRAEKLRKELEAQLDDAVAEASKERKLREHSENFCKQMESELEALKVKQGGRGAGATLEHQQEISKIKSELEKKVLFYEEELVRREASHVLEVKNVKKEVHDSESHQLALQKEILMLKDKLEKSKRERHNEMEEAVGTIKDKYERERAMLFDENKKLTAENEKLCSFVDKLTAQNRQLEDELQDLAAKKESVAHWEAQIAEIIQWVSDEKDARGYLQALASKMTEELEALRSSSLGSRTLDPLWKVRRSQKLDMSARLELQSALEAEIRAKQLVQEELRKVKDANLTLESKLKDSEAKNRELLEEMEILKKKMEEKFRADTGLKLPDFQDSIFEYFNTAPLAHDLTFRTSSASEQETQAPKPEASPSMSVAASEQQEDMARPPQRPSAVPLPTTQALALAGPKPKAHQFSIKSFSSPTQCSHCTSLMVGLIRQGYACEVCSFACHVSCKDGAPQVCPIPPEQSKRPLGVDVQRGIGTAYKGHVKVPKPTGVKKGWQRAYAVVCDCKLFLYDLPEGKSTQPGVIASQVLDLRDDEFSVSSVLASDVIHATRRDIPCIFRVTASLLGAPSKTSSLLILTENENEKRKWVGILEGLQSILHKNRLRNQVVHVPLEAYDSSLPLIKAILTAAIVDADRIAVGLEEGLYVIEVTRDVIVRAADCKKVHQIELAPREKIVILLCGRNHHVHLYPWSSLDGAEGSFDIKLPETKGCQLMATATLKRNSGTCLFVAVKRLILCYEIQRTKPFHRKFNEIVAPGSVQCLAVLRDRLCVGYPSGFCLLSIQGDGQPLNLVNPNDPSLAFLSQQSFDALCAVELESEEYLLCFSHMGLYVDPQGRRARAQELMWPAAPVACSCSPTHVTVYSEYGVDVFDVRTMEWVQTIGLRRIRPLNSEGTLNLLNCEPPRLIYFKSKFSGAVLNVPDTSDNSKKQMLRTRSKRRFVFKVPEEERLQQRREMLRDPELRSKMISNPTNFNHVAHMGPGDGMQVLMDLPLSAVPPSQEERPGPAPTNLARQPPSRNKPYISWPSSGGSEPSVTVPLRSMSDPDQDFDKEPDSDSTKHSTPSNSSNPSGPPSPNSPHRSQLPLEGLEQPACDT
SRSF protein kinase 3 (Homo sapiens), sequence (Q9UPE1 whole entry): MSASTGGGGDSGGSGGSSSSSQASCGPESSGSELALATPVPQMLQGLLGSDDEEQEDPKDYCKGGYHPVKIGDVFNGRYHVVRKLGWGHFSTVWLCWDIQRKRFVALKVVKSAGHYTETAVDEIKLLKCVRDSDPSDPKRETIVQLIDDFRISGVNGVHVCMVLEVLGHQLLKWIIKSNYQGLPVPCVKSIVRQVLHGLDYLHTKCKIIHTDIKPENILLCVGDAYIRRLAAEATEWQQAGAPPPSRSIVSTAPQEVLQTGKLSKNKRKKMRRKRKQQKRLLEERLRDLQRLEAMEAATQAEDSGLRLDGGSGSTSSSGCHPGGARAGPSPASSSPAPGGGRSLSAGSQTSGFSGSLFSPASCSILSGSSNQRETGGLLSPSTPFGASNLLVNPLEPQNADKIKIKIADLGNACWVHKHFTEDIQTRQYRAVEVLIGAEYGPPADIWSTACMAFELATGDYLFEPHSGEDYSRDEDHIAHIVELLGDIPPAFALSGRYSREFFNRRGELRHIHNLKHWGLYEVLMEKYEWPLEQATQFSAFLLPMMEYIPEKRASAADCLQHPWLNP
Mitogen-activated protein kinase kinase kinase 9 (Homo sapiens), sequence (P80192 whole entry, looked up): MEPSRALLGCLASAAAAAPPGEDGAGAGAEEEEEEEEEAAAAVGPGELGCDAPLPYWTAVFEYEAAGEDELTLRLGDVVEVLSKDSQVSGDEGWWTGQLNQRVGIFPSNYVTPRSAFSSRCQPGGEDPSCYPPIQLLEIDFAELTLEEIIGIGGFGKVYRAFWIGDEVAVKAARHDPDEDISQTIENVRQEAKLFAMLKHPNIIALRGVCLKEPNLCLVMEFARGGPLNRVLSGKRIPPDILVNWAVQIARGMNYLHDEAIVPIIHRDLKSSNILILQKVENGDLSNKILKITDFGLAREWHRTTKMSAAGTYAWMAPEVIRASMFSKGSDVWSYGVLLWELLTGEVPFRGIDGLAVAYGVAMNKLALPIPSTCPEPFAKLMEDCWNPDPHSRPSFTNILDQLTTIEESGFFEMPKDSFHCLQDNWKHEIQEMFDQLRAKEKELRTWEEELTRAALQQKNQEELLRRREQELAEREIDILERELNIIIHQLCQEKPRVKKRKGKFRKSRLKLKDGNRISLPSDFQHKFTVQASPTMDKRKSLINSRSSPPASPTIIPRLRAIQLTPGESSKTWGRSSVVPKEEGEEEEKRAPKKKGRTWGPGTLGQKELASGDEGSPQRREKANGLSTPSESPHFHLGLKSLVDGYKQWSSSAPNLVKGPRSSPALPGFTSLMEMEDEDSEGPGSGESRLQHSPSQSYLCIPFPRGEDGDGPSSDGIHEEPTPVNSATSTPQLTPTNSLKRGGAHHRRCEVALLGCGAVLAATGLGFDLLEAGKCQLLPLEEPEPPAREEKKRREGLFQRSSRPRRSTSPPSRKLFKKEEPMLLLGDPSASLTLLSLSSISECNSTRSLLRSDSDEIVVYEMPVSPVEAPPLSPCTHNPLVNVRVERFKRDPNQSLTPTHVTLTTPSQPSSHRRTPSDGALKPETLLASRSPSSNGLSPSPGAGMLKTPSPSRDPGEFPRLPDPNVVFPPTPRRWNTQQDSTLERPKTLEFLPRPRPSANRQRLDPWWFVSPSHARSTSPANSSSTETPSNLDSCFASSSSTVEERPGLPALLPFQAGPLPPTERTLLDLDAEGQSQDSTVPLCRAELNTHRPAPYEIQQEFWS
Ribosomal protein S6 kinase alpha-5 (Homo sapiens), sequence (O75582 whole entry, looked up): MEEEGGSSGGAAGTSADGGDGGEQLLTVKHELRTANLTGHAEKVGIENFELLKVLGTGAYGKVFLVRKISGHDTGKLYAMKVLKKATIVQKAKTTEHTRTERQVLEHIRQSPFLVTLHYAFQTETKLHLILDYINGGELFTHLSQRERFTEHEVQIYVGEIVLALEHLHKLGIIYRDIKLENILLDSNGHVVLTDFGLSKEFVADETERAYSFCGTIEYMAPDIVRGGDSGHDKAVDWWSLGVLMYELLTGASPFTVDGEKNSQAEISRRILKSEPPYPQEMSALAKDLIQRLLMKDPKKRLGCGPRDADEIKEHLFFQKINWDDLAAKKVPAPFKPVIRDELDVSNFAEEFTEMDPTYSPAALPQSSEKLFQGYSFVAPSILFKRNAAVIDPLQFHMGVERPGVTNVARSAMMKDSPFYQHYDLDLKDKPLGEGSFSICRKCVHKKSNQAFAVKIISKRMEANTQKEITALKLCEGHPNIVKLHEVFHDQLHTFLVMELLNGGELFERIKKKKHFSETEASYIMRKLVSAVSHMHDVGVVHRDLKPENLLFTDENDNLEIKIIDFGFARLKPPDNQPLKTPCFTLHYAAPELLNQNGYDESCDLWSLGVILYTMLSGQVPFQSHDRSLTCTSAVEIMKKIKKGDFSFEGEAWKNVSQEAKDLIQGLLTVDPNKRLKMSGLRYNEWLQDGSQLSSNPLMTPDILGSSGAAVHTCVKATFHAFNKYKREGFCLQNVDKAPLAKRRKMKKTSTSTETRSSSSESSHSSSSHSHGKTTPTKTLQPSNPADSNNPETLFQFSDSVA

SMILES	residual activity [1] [%]	residual activity [2] [%]	residual activity [3] [%]	residual activity [4] [%]	residual activity [5] [%]	residual activity [6] [%]	residual activity [7] [%]	residual activity [8] [%]	residual activity [9] [%]	residual activity [10] [%]	residual activity [11] [%]	residual activity [12] [%]	residual activity [13] [%]	residual activity [14] [%]	residual activity [15] [%]	residual activity [16] [%]	residual activity [17] [%]	residual activity [18] [%]	residual activity [19] [%]	residual activity [20] [%]
O=C1Cc2c([nH]c3ccc([N+](=O)[O-])cc23)-c2ccccc2N1	79	77	73	7	5	60	79	48	57	108	107	100	100	33	30					
O=C1NC(=O)c2c1c1c3ccccc3[nH]c1n1cncc21	69	21	42	33	12	99	90	82	79	63	48	82	63	40	21	27	11	8	53	29
N#C/C(=C\c1ccc(O)c(O)c1)C(=O)NCc1ccccc1	89	101	83				87	87	82		57		88			68	101	100	86	74
O=C(CCCc1ccc(-c2ccccc2F)cc1)Nc1ccc(O)cc1	98	75	89	91	89	107	136	108	105	110	104	105	94	80	107	85	102	82	110	100
Nc1ncnc2c1c(-c1ccc(Oc3ccccc3)cc1)cn2C1CCCC1	85	89	95			107	118	90	69	126	67	106	96	76	48	79	63	45	83	59
N#C/C(=C1/Nc2ccccc2S1)c1ccnc(NCCc2cccnc2)n1	84	39	67	48	9					112	68			81	84	42	96	73		
c1ccc(-c2cnc(Nc3ccc(OCCN4CCCC4)cc3)s2)cc1	77	72		74	22	107	106	106	109	128	106	108	78				76	58		
N#Cc1c(NC(=O)c2cccc3ccccc23)sc2c1CCCC2	93	85	88	96	95			100								82		83		99
O=C(NC(NC(=S)Nc1ccc(F)c([N+](=O)[O-])c1)C(Cl)(Cl)Cl)C(c1ccccc1)c1ccccc1 (configuration not stated)	135	80		102	103			97	87			98		92		96	103	79	95	94
O=c1c(-c2ccc(F)cc2)c(-c2ccncc2)[nH]n1-c1ccc(Cl)cc1	74	0	77			119										22				
NC(=O)Nc1sc(-c2ccc(F)cc2)cc1C(N)=O	97	41	96	9	1			80	50			96	67	28	10	44	92	31	85	46
O=c1cc(N2CCOCC2)oc2c1ccc1ccccc12	92	86	102	96	101	105	99	95	78	125	103		70	91	97	94	92	77		105
Nc1n[nH]c2nc3ccccc3nc12	95	84	88	82	41			86	92		86			76	94	81	95	69		
O=C1Nc2ccc(Cl)cc2/C1=C/c1cc(Cl)c(O)c(Cl)c1	82	38	95	56	18	99	96	80	67			100	71	41	12	61	39	37	84	51
O=C(O)/C=C/c1cc(Br)c(Br)c(Br)c1Br	99	84		93	72			106	90		102	124	100	97	97	71	94	22	102	64
CCN(CC)CCNC(=O)c1c(C)[nH]c(/C=C2\C(=O)Nc3ccc(Cl)cc32)c1C	66	46		24	4					80	31	98	61	12	5	81	9	3	42	15
NCCNc1ncc(C(N)=O)c(Nc2cccc(C(F)(F)F)c2)n1	18	6	73	30	4	104	105			112	77	108	75			38	67	55	81	81
COc1cc2nccc(Oc3ccc(NC(=S)NC(=O)c4ccccc4C)cc3)c2cc1OC	65	71	93	63	41		124	84	67	137	102			81	86	87	67	80	87	93
CC(C)(C)c1nc2c3ccc(F)cc3c3c(=O)[nH]ccc3c2[nH]1	39	41	69	9	21							79		8	10	35	2	4	36	44
Nc1ncnc2c1cnn2-c1ccccc1	79	91	97	83	57			95	83				23	97		94	86	84		86
Fc1ccc(-c2nc3n(c2-c2ccncc2)CCS3)cc1	61	9	82					99	98							83			95	85
O=c1cc(N2CCNCC2)oc2c(-c3ccccc3)cccc12	92	89	100	88	104	86		93	76		94	103	89	98	99	79	93	95	93	103
CSc1nc(-c2ccc(F)cc2)c(-c2ccnc(NC(C)c3ccccc3)c2)[nH]1 (configuration not stated)	70	-2	99	99	85				89				86			48		68	100	84
O=C(Nc1nc2ccccc2n1CCN1CCOCC1)c1cccc([N+](=O)[O-])c1	73	137	75	77	75			88	83	124				88	77	87	78	83		
O=C1Cc2c([nH]c3ccc(Br)cc23)-c2ccccc2N1	100	77	95	22	4			72	52			98	87	44	35	62	89	58	82	63
NC(=O)c1ccc(-c2nc(-c3ccc4c(c3)OCCO4)c(-c3ccccn3)[nH]2)cc1	97	58	91	94	79			95	92	120	124			90	118	95				
O=C(c1ccccc1)c1ccc(N2CCOCC2)cc1O	85	79	98			100	100	91	82		86	113		111	116	85	88	87	88	100
COc1ccc(COc2ccc(Cc3cnc(N)nc3N)cc2OC)cc1	78	80	113							131	109	111	82		77	80				
